Assay outcomes (PubChem BioAssay)
LYPLA1 counter: LYPLA1 inhibitors, primary screen, counter-screen for PME1 inhibitor project, biochemical, fluorescence polarization, FP-Rh probe ABPP. Acyl-protein thioesterase 1 (Homo sapiens), O75608. recombinant LYPLA1. inhibition, % at 5.9 µM. actives 0.16% (n = 320,000). AID 2174, 2009;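 active means inhibition above the mean of all tested compounds plus 3 SD, set per campaign, cut at about 14% in these data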;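 further: inhibitors block serine hydrolase probe labeling of LYPLA1 so polarization falls; 0% = enzyme with DMSO and 100% = wells lacking LYPLA1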
MEX-5 binding: MEX-5 zinc finger RNA-binding disruptors – biochemical, C. elegans, fluorescence polarization, MLPCN library, primary screen; activity score (negative = inhibition of binding), % at 10 µM; Zinc finger protein mex-5 (Caenorhabditis elegans), Q9XUB2; actives 0.38% (n = 300,000); AID 1832, 2009; MEX-5/FITC-TCR2 RNA binding; active compounds read low;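 active means inhibition past about -25% in most replicates, and total fluorescence under double the plate's negative control median, limit read from the data; inconclusive means replicates evenly split on the limit, or fluorescence at least double controls; inactive means too little inhibition in most replicates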;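 further: 0% = DMSO and -100% = 5 µM competing unlabeled TCR2 RNA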
Target sequence (Q9XUB2 whole entry, looked up): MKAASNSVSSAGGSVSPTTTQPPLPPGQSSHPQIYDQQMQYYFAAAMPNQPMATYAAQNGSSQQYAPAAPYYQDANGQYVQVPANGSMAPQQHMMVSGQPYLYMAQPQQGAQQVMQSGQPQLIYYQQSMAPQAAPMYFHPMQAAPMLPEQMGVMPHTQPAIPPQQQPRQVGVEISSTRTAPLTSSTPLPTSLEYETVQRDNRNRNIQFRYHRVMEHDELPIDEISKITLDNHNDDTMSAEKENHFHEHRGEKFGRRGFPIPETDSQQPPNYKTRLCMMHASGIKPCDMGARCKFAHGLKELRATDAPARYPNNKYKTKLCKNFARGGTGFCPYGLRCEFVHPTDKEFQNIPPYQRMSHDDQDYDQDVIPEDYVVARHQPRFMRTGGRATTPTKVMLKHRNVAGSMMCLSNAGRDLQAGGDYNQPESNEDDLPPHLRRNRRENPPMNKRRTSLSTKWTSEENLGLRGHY
PME-1 inh: PME-1 inhibitors via competitive probe labeling, primary screen, biochemical, fluorescence polarization, FP-Rh probe, HTS; Protein phosphatase methylesterase 1 (Homo sapiens), Q9Y570; recombinant PME-1; inhibition, % at 5.9 µM; actives 0.53% (n = 320,000);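 active means inhibition above the campaign mean of all compounds plus 3 SD, cut at about 26% in these data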;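 further: competitive labeling of PME-1 active site by serine hydrolase directed probe; 0% = PME-1 with DMSO and 100% = wells lacking PME-1 enzyme; inhibitors block probe labeling so polarization falls and inhibition rises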
PREPL inh: PREPL enzyme inhibitors, primary screen, biochemical, fluorescence polarization; Prolyl endopeptidase-like (Homo sapiens), Q4J6C6; recombinant PREPL, fluorescence polarization activity-based probe; inhibition, % at 5.96 µM; actives 0.68% (n = 320,000); AID 2751, 2010;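 further: 0% = enzyme with DMSO and 100% = wells lacking enzyme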
Fam108B inh: mouse Fam108B serine hydrolase inhibitors, primary screen, counter-screen for RBBP9 inhibitor project, biochemical, fluorescence polarization; actives 0.33% (n = 300,000); inhibition, % at 9.51 µM; AID 1947, 2009; recombinant Fam108B, FP-Rh probe fluorescence polarization;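 active means inhibition above the screen mean inhibition plus 3 SD, computed separately per campaign, cut at about 18% in these data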;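 further: inhibitors lower polarization as less probe binds the enzyme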
LYPLA2 inh: LYPLA2 inhibitors, primary screen, counter-screen for PME1 inhibitor project, biochemical, fluorescence polarization, FP-Rh probe ABPP; inhibition, % at 5.9 µM; recombinant LYPLA2; AID 2177, 2009; actives 0.38% (n = 320,000);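 active means inhibition above the screen-wide mean plus 3 SD, limit set per campaign, cut at about 26% in these data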;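 further: 0% = LYPLA2 with DMSO and 100% = wells lacking LYPLA2 enzyme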
Target sequence (O95372 whole entry, looked up): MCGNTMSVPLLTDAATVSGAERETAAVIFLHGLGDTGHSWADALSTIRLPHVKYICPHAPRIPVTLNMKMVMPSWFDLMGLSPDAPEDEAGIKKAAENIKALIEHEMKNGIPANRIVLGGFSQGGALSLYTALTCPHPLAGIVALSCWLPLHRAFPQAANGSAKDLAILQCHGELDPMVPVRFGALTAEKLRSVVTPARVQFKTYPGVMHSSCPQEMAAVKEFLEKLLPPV
LYPLA1 conf: LYPLA1 inhibitors, retest, confirmation, counter-screen for PME1 inhibitor project, biochemical, fluorescence polarization, FP-Rh probe ABPP | shares compounds with LYPLA1 counter | recombinant LYPLA1 | inhibition, % at 5.9 µM | actives 69% (n = 480) | AID 2233, 2010;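 active means mean inhibition across replicates above the hit cutoff set in the primary screen, cut at about 15% in these data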;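 further: loss of FP-Rh probe labeling of LYPLA1 seen as lower polarization; 0% = LYPLA1 with DMSO and 100% = wells lacking LYPLA1 enzyme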
LYPLA2 conf: LYPLA2 inhibitors, retest, confirmation, counter-screen for PME1 inhibitor project, biochemical, fluorescence polarization, FP-Rh probe ABPP. shares compounds with LYPLA2 inh. inhibition, % at 5.9 µM. actives 72% (n = 1,100). AID 2232, 2010. recombinant LYPLA2;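 active means mean inhibition across replicates above the hit cutoff set in the primary screen, cut at about 26% in these data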;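 further: blocked labeling of the enzyme by serine hydrolase FP-Rh probe lowers polarization; 0% = enzyme with DMSO and 100% = wells lacking LYPLA2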
LYPLA2 gel ABPP: LYPLA2 inhibitors in proteome, late-stage follow-up, gel-based competitive ABPP, fluorescence, assay provider; AID 652029, 2013; shares compounds with LYPLA2 inh; actives 30% (n = 150); inhibition, % at 20 µM; rhLYPLA2 in mouse brain proteome, gel ABPP FP-Rh;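 active means inhibition of LYPLA2 enzyme probe labeling above about 50%, limit read from the data; inactive means inhibition below that limit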;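 further: loss of FP-Rh probe labeling of the LYPLA2 gel band measured as band density; 0% = DMSO only control band and 100% = blank gel background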
PREPL confirm: human PREPL enzyme inhibitors, confirmation, biochemical, fluorescence polarization; shares compounds with PREPL inh; recombinant PREPL, fluorescence polarization activity probe; inhibition, % at 5.96 µM; actives 67% (n = 2,000); AID 2803, 2010;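 further: 0% = protein with DMSO and 100% = wells lacking protein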
* marks the source's active call; other numbers are inactive results; ? = inconclusive; nt = no result given. Compounds with a hit are over-represented: about 1.6% of the library has one in this group of screens. Unless noted, no stated cut-off is given here; in the data, active means inhibition above about 43%; inactive means the rest.

SMILES	LYPLA1 counter	MEX-5 binding	PME-1 inh	PREPL inh	Fam108B inh	LYPLA2 inh	LYPLA2 conf	others
Cc1cc[n+](CC(=O)c2ccc3c(c2)OCCO3)cc1	2	4	4	7	5	-2	nt
OC(COCc1cccs1)CN1CCN(c2cccc(C(F)(F)F)c2)CC1 (stereo not drawn)	3	nt	-11	2	1	34*	29*
COCCCNC1=C(Cl)C(=O)c2ccccc2C1=O	0	-3	3	5	2	-2	nt
O=c1[nH]n2c(=O)c3c([nH]c2c1N=Nc1cccc(C(F)(F)F)c1)CCCC3	16*	-4	71*	55*	9	1	nt	LYPLA1 conf=15*;PREPL confirm=62*
O=C(COc1ccc(Br)cc1)Nc1ccc(Cc2ccncc2)cc1	23*	2	-17	-37	-1	30*	22	LYPLA1 conf=25*
CC(=O)NC1=NN(C(C)=O)C(C)(c2ccc(C)o2)S1 (stereo not drawn)	2	1	-4	9	-1	1	nt
Cc1coc2c1C(=O)C(=O)c1c-2ccc2c1CCCC2(C)C	5	0	8	10	8	35*	56*
COc1ccc(CN2CCN(Cc3cccc(Oc4ccccc4)c3)CC2)c(OC)c1OC	21*	-2	0	6	3	26*	21	LYPLA1 conf=31*
CC(C)(C)c1cc(C(=O)N/N=C/c2ccc(-c3ccccc3[N+](=O)[O-])o2)n[nH]1	26*	-3	32*	50*	9	36*	1	LYPLA1 conf=0;PREPL confirm=19
C#CCOCCOCCOCCNc1nc(N2CCN(C(=O)[C@H](Cc3cc4ccccc4[nH]3)n3cc([C@@H](N)C(C)CC)nn3)CC2)nc(N2CCN(C(=O)[C@H](Cc3cc4ccccc4[nH]3)n3cc([C@@H](N)Cc4ccc(O)cc4)nn3)CC2)n1 (stereo partly drawn)	17*	35	-28	58*	-19	-20	nt	LYPLA1 conf=34*;PREPL confirm=57*
CCN1/C(=C/C=C/c2oc3ccc(-c4ccccc4)cc3[n+]2CC)Oc2ccc(-c3ccccc3)cc21	58*	?	72*	67*	-11	64*	-176	LYPLA1 conf=-47;PREPL confirm=-12
CCn1cc(C(=O)NCc2cccc(C(F)(F)F)c2)c(=O)c2ccc(C)nc21	1	-5	0	1	0	1	nt
Cc1nc2ccc([N+](=O)[O-])cc2c(=O)n1Cc1ccc(Br)cc1	2	2	3	7	4	2	nt
Cc1ccc(NC(=O)CN2C(=O)S/C(=C\c3cc(C)n(-c4cccc(C(=O)O)c4)c3C)C2=O)cc1	-5	0	-4	4	-1	48*	43*
O=C(COc1ccc2ccccc2c1)NCC(=O)N/N=C/c1ccco1	0	2	-3	17	-1	30*	-4
O=C(CCCCCN1C(=O)c2ccccc2C1=O)Nc1ccc(S(=O)(=O)N2CCCCC2)cc1	26*	1	4	8	-8	42*	41*	LYPLA1 conf=30*
O=C(O)c1ccc2c(c1)C(=O)N(CCCCCCCN1C(=O)c3ccc(C(=O)O)cc3C1=O)C2=O	69*	-1	-4	4	-2	47*	48*	LYPLA1 conf=73*
O=C(Cc1c(F)cccc1Cl)NCCCn1ccnc1	0	0	0	6	-2	3	nt
O=C1N=C(N2CCN(Cc3ccccc3)CC2)S/C1=C/c1cccs1	25*	-2	-3	-22	-3	47*	55*	LYPLA1 conf=36*
C(=N\n1cnnc1)/c1ccc(OCc2cccc3ccccc23)cc1	16*	0	-6	50*	-4	52*	39*	LYPLA1 conf=20*;PREPL confirm=43
O=C1c2ccccc2C(=O)N1c1ccc(Cl)cc1	3	-4	5	7	-3	5	nt
Cc1nn(-c2ccccc2)c(N)c1N=Nc1cccnc1	0	0	-2	5	-3	-3	nt
COC(=O)c1ccccc1-c1c2ccc(=N)cc-2oc2cc(N)ccc12	170*	nt	150*	151*	nt	191*	155*	LYPLA1 conf=130*;PREPL confirm=151*
CC(C)(C)c1nnc(NS(=O)(=O)c2cc(Cl)ccc2Cl)s1	-8	0	-4	-5	-2	-3	nt
CCN1CCN(C(=O)c2ccc(COc3cccc(Cl)c3)o2)CC1	3	-1	0	-11	0	5	nt
SMILES	LYPLA1 counter	MEX-5 binding	PME-1 inh	PREPL inh	Fam108B inh	LYPLA2 inh	LYPLA2 conf	others
COc1ccc(-c2cc(C(=O)O)c3c(C)nn(-c4ccccn4)c3n2)cc1	0	0	-2	-1	1	-3	nt
COc1ccc(C(=O)OCc2cc(=O)n3c(C)csc3n2)cc1F	5	nt	-2	1	nt	8	nt
Cc1nc(SCC(=O)c2ccc(Cl)s2)c2oc3ccccc3c2n1	0	-9	-5	-12	-10	-8	nt
CCC/C(=N\NC(=O)C1CC1)c1ccccc1	2	-4	0	-7	-1	-2	nt
COc1cc(/C=N/N2CCN(Cc3ccc(Cl)cc3)CC2)cc(Br)c1O	49*	1	2	19	-1	22	nt	LYPLA1 conf=54*
CCOC(=O)c1ccc(S(=O)(=O)NCC(c2ccc(N(C)C)cc2)c2c[nH]c3ccccc23)cc1 (stereo not drawn)	-9	0	21	28	12	2	nt
